Source: PubChem BioAssay
Compounds with a hit are over-represented: about 4.3% of the library has one in this group of screens.
Yeast superoxide = reduction of superoxide in aged yeast, primary screen, HTS; S. cerevisiae aged cells, superoxide DHE fluorescence; active compounds read low; superoxide response (% of plate mean), % at 10 µM; 330,000 tested, 0.18% active; AID 2690, 2010;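 active = superoxide response under a set limit, about three screen SD below normal, cut at about 65% in these data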;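 also: yeast aged for seven days with compound at 30 °C before DHE staining; 100% = average MFI of all compound-treated wells on the plate with controls excluded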
dFosB act = activators of delta FosB homodimer, primary screen, biochemical, fluorescence polarization, TAMRA-CDK5 oligo, single point. Protein FosB (Mus musculus), P13346. 340,000 tested, 0.99% active. activation, % at 25 µM. AID 493131, 2011. purified delta FosB; percent of positive-control signal above neutral wells;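 active = mean activation above about 17%, with every replicate also reaching it, limit read from the data, passing the limit was not always enough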
Target sequence (P13346 whole entry, looked up): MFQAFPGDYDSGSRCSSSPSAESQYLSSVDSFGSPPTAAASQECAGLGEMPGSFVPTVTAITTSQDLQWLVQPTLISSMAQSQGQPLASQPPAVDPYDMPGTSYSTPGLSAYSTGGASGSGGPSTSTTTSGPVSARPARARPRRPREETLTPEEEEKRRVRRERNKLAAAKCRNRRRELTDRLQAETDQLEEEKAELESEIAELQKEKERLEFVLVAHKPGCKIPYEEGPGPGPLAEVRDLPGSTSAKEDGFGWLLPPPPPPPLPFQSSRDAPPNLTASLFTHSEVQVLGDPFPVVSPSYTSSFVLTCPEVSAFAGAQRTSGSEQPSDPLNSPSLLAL
NALP1 yeast inh = NALP1 inflammasome inhibitors in reconstituted yeast, colorimetric, S. cerevisiae, triplicate retest; S. cerevisiae NALP1/ASC/caspase-1 growth, X-gal OD620, 72 h; inhibition, % at 10 µM; 280,000 tested, 0.61% active; in the data active = inhibition mostly above about 24%, no sharp cut-off; inactive = mostly below about 32%
UBC13 inh = UBC13 polyubiquitin chain formation inhibitors, primary screen, biochemical, TR-FRET, uHTS | inhibition, % at 20 µM | 330,000 tested, 0.47% active | AID 485273, 2010; in the data active = inhibition above about 45%, passing the limit was not always enough
Target sequence (P61088 whole entry, looked up): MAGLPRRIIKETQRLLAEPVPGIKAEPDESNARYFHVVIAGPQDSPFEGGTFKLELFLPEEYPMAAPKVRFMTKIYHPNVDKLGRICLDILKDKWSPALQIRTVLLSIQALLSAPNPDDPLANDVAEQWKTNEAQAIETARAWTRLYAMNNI
NR3A LBD binder = binders of NR3A ligand-binding domain, primary screen, biophysical, differential scanning fluorimetry, uHTS; NR3A LBD differential scanning fluorimetry, Tm shift; 0% = protein alone, 100% = glycine-bound protein; Tm shift relative to glycine control, % at 25 µM; AID 1259313, 2017; 340,000 tested, 2.5% active;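 active = melting temperature shift of at least 10% of the positive control shift, at one fixed dose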
CR mimetic CP = superoxide lowering in aged yeast cells, confirmation, cherry picked compounds; superoxide response (% of plate), % at 10 µM; S. cerevisiae aging, superoxide DHE fluorescence; active compounds read low; 850 tested, 1% active; shares compounds with Yeast superoxide;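 active = superoxide signal below 65% of the plate average of sample wells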;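 also: cells aged with compound for 7 days at 30 degrees C before staining; 100% equals mean DHE fluorescence of all compound wells on the plate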
DHE counter = DHE quenching or ROS scavenging interference in aged yeast, artefact control for yeast caloric restriction mimetic project, S. cerevisiae BY4741, flow cytometry. shares compounds with Yeast superoxide. DHE fluorescence; active compounds read low. fluorescence response, % at 10 µM. 850 tested, under 10 active. AID 435000, 2010;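 active = fluorescence response below 15%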;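 also: percent of the mean fluorescence averaged over all compound wells on the plate; lower means stronger quenching of DHE signal or ROS scavenging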
* = called active by the depositor; / = no result given.

SMILES	Yeast superoxide	dFosB act	NALP1 yeast inh	UBC13 inh	NR3A LBD binder	CR mimetic CP	DHE counter
O=C(CN1CCN(c2ccccn2)CC1)Nc1cc(C(F)(F)F)ccc1Cl	97	-5	7	3	-3	107	133
CCOC(=O)CSc1nnc(-c2ccccc2)o1	99	12	4	8	0	114	125
CCN(CC)CCNc1ccc(CO)c2sc3ccccc3c(=O)c12	117	4	1	-143	-1	/	/
CC(C)Cn1cc(C(=O)NCc2cccs2)c2c3ccccc3n(C)c2c1=O	62*	0	-1	0	2	125	119
O=C(Nc1c(C(=O)Nc2cccc(F)c2)oc2ccccc12)c1ccc2c(c1)OCO2	74	2	18	29	1	/	/
CCCc1c(NC(=O)Nc2ccc(F)cc2)cnn1-c1ccccc1	61*	-8	0	3	-4	120	108
CN(C)S(=O)(=O)c1ccc(NC(=O)CN2CCN(c3ccccn3)CC2)cc1	80	-3	11	7	2	107	91
CCOc1ccc(C(=O)N2CCN(c3cccc(Cl)c3)CC2)cc1	115	-9	-6	3	-1	104	89
CCOc1ccc(NC(=O)Cn2nnc3c(cnn3-c3ccc(F)cc3)c2=O)cc1	107	0	-27	2	-1	/	/
CCOc1ccc(Cl)cc1S(=O)(=O)N1CCC(C(=O)NCc2cccnc2)CC1	94	-8	12	2	-2	/	/
COc1ccc(S(=O)(=O)N2CCCCC2)cc1NS(=O)(=O)c1ccc(CNC(C)=O)cc1	112	-12	/	-3	-1	/	/
CCCCCCCCOC(=O)c1cc([N+](=O)[O-])c(Sc2ncnc3nc[nH]c23)c([N+](=O)[O-])c1	/	-17	/	/	-11	/	/
CCn1c(C)nc2c(=O)oc3ccccc3c21	65*	-5	-2	2	1	94	97
C[C@H](NC(=O)c1nc[nH]c1C(=O)NC1CCNCC1)C(=O)OCc1ccccc1	103	/	/	14	/	/	/
O=C(/C=C\Nc1ccc2c(c1)OCO2)c1cccs1	105	-4	-9	-19	-11	/	/
Cc1ccc(SCCNC(=S)Nc2cc(C)cc(C)c2)cc1	96	-2	15	6	-1	/	/
CCCCOc1ccc(/C=N/NC(=O)c2nnn(-c3nonc3N)c2CN2CCCCCC2)cc1	104	-2	/	-6	0	/	/
O=C(OCC(=O)N1CCCC1=O)c1ccc(Cl)cc1[N+](=O)[O-]	116	4	/	-2	/	/	/
Cc1nc(-c2ccc(S(=O)(=O)Nc3cc(S(=O)(=O)N(C)C)ccc3C)s2)cs1	64*	3	4	-18	-2	114	117
COc1ccc(S(=O)(=O)Nc2ccc(F)c(F)c2)cc1Cl	123	-13	29	-8	-3	99	109
CC(C)(C)C1(c2ccccc2)NC(=O)N(CC(=O)N2CCOCC2)C1=O (configuration not stated)	127	6	/	-11	1	/	/
CCc1ccc2oc(C(=O)Nc3nonc3C)c(C)c2c1	80	3	-1	1	3	/	/
O=C(NCc1ccccc1)NC(=O)c1ccc(Cl)cc1	100	-7	7	6	-2	/	/
CCOc1ccccc1NC(=O)COC(=O)CC(C)(C)CC1=NS(=O)(=O)c2ccccc2N1	58*	-10	10	8	-2	106	110
Clc1ccc(-c2cn3ccccc3n2)cc1	100	-6	33	0	2	/	/
SMILES	Yeast superoxide	dFosB act	NALP1 yeast inh	UBC13 inh	NR3A LBD binder	CR mimetic CP	DHE counter
Cc1cccc(C(=O)OCC(=O)N(CC(C)C)c2c(N)n(Cc3ccccc3)c(=O)[nH]c2=O)c1C	/	0	/	-7	0	/	/
CCN(CC(=O)NCc1ccncc1)S(=O)(=O)c1ccc(OC)cc1	98	-2	-2	10	-1	/	/
CC1CCCCN1C(=O)NC1CC(=O)N(c2ccc3c(c2)OCCO3)C1 (configuration not stated)	107	5	/	-6	0	/	/
CCN(CC)CCN(C(=O)c1ccc2c(c1)OCCO2)c1nc2cc3c(cc2s1)OCO3	108	3	4	6	1	/	/
CN(C)CCNc1ccc2nnn3c4ccc(O)cc4c(=O)c1c23	/	-54	/	/	1	/	/
Cc1[nH]n(-c2ccccc2)c(=O)c1N=Nc1ccc2c(c1)OCO2	99	-7	8	-72	-1	/	/
O=C(Cn1nc(Br)nc1Br)c1ccccc1	57*	7	5	7	0	102	101
CCOC(=O)/C(C#N)=C\c1ccc(O)c(OC)c1	107	-6	-11	-22	-1	/	/
c1ccc2[nH]c3cc4ncnc4cc3nc2c1	40*	-11	71	-135	0	47*	89
Cc1ccc(NS(=O)(=O)c2cccc(C(=O)N3CCN(C(=O)c4ccco4)CC3)c2)cc1	76	-3	/	-12	-1	/	/
COc1ccc(CCNC(=O)CNS(=O)(=O)c2ccc(N(C)C)c([N+](=O)[O-])c2)cc1OC	65*	-1	4	-3	3	100	99
COc1ccc(-c2ccnc(SCC(=O)c3ccc(Cl)cc3)n2)cc1	96	-15	27	-5	-6	/	/
Cc1nnc(NC(=O)CSc2nccn2Cc2ccccc2)s1	116	0	-4	-3	1	/	/
CCN(C(=O)CSc1ncccc1C(=O)OC(C)C)c1cccc(C)c1	63*	-14	-10	-6	2	112	101
CCCCC(c1nnnn1C(C)C)N1CCN(C(=O)c2ccco2)CC1 (configuration not stated)	102	-6	22	3	1	/	/
CC(=O)Nc1ccc(C)c([N+](=O)[O-])c1	101	-2	-11	-3	-3	/	/
Oc1ccc(Cl)cc1CNCc1ccc(Cl)cc1	102	-1	/	16	-1	/	/
